Results taken from PubChem BioAssay (NCI).
Compounds without any hit were thinned out: in the full panel of roughly 83,000, 20% have a hit.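 The endpoint reported here, percent growth, reads 100 for growth as untreated, 0 for no net growth and -100 for all cells dead.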 Unmarked numbers belong to inactive results. Calls of active or inactive are those of the source. Rule for the calls: active = growth percent below 10; inactive = the rest.

Assays:
Experiment in all cases: NCI-60 one-dose screen, 48 h (100 = growth as untreated, 0 = no growth, -100 = all killed)
Conditions in all cases: 10 µM unless noted
[1] = tested on: NCI-H23 lung
[2] = tested on: NCI-H226 lung
[3] = tested on: NCI-H322M lung
[4] = tested on: HOP-62 NSCLC
[5] = tested on: NCI-H460 lung
[6] = tested on: NCI-H522 lung
[7] = tested on: A549/ATCC NSCLC
[8] = tested on: 786-0 renal
[9] = tested on: COLO 205 colon
[10] = tested on: DU-145 prostate
[11] = tested on: K-562 leukemia
[12] = tested on: MALME-3M melanoma
[13] = tested on: MDA-MB-231 breast
[14] = tested on: RXF 393 renal
[15] = tested on: SF-268 CNS
[16] = tested on: SF-295 CNS
[17] = tested on: SF-539 CNS
[18] = tested on: UACC-257 melanoma
[19] = tested on: M14 melanoma
[20] = tested on: HOP-92 NSCLC

| Compound | growth [1] [%] | growth [2] [%] | growth [3] [%] | growth [4] | growth [5] | growth [6] | growth [7] | growth [8] | growth [9] | growth [10] | growth [11] | growth [12] | growth [13] | growth [14] | growth [15] | growth [16] | growth [17] | growth [18] | growth [19] | growth [20] [%] |
| --- | --- | --- | --- | --- | --- | --- | --- | --- | --- | --- | --- | --- | --- | --- | --- | --- | --- | --- | --- | --- |
| NC(N)=N/N=C/c1ccc([N+](=O)[O-])cc1 | 91.4 | 101 | 93.5 | 104% | 104% | 107% | 109% | 103% | 113% | 125% | 117% | 103% | 101% | 102% | 103% | 91.3% | 105% | 102% | 105% | – |
| NC(CSC(c1ccccc1)(c1ccccc1)c1ccc(F)cc1)C(=O)O (stereo not given) | 14.4 | 61.8 | 28.7 | -28.7% (active) | 2.02% (active) | -59.1% (active) | 11.7% | -50.8% (active) | 5.57% (active) | -40.3% (active) | -4.92% (active) | 30.6% | -18.6% (active) | – | 24.4% | 0.119% (active) | -7.79% (active) | -15.2% (active) | -55.4% (active) | – |
| Cc1ccc(-c2nc3c(N=Nc4ccc(S(N)(=O)=O)cc4)c(N)nn3c(N)c2C#N)cc1 | 43.9 | 65 | 66.1 | 42.6% | – | 28.7% | 63.1% | 64.5% | 14.5% | 34.6% | 20.3% | 48.5% | 40.1% | 27.9% | 34.5% | 49.2% | 30.7% | 72.3% | 46.4% | 19.6 |
| O=C(Nc1ccc(-n2ccc3c(NC(=O)c4ccccc4)ncnc32)cc1)Nc1ccc(Cl)c(Cl)c1 | 18.7 | 16.7 | 21 | 8.39% (active) | -29.6% (active) | -12.2% (active) | -44.5% (active) | 26.1% | 17.7% | -12.3% (active) | -39.8% (active) | 7.71% (active) | 26.7% | -18.2% (active) | -20.7% (active) | -8.32% (active) | -22.6% (active) | 8.87% (active) | 12% | – |
| CCCc1nn2c(CCC(=O)c3nc4ccc([N+](=O)[O-])cc4[nH]3)nnc2s1 | 94.4 | 102 | 97.9 | 106% | – | 104% | 99.9% | 108% | 112% | 108% | – | 105% | 95.9% | 114% | 100% | 104% | 103% | 113% | 99.6% | 114 |
| c1coc(CSc2ncnc3nc[nH]c23)c1 | 103 | 101 | 125 | 99.7% | 111% | 80% | – | 97% | 113% | 108% | – | 125% | 115% | 91.1% | 101% | 142% | 91.6% | 97.3% | 101% | – |
| COc1ccc(Cl)cc1NC(=O)c1cc2c([nH]1)-c1nc(NC(=O)C(C)C)sc1CC2 | 83.5 | 79.5 | 92.8 | 75.3% | – | 63.7% | 91.1% | 105% | 102% | 96.2% | 76.4% | 104% | 113% | 109% | 94.9% | 101% | 26% | 92.7% | 101% | 90 |
| CCOc1ccc(-n2c(-c3cc(OC)c(OC)c(OC)c3)nnc2-c2ccc(OC)cc2N)cc1 | 76.4 | 80.1 | 81.3 | 78.3% | – | 52.6% | 54.9% | 89.5% | 51% | 57.6% | 70.3% | 79.7% | 82.7% | 51.9% | 86.9% | 84.8% | 77.6% | 57.2% | 68.1% | 73.1 |
| COc1cc2ncn3c(=O)c4c5c(sc4nc3c2cc1OC)CCCCC5 | 89.3 | 74.5 | 90.9 | 91% | – | 99.9% | 104% | 106% | 98% | 111% | 97.3% | 93.7% | 91.7% | 105% | 93.7% | 105% | 100% | 105% | 106% | 81.9 |
| COc1ccc(C2=NN(C(=O)COc3ccc(Cl)cc3)C(O)(c3cc(F)c(Cl)cc3Cl)C2)cc1 (stereo not given) | 96.3 | 109 | 83.4 | 61.8% | – | 79.5% | 96.4% | 82% | 101% | 105% | 82.4% | 85.8% | 105% | 94.1% | 102% | 80.6% | 89.3% | 98.6% | 85.2% | 39.4 |
| CCCCCCCCCCCCCCCCNc1ccccc1 | 102 | 99.8 | 83.8 | 105% | 105% | 64.6% | 59.7% | 81.4% | 113% | 107% | 79.8% | 114% | 104% | 110% | 86.6% | 102% | 97.1% | 82.3% | 106% | – |
| O=C(Nc1ccc(-n2ccc3c(NC(=O)c4ccccc4)ncnc32)cc1)c1ccc(Cl)c(C(F)(F)F)c1 | 56.5 | 32.3 | 44.1 | 45.6% | – | 11.3% | – | 54.9% | 33.3% | 23.1% | 7.82% (active) | 26.9% | 12.2% | 19% | 18.7% | 11.7% | 31.9% | 46% | 9.79% (active) | 89.4 |
| C/C(=N/O)c1ccc(NC(=O)Cn2nc(-c3ccc(Cl)cc3)nc2N)cc1 | 92.7 | 82.9 | 92.4 | 88.8% | – | 68.7% | 79.3% | 109% | 101% | 104% | 99.3% | 102% | 82.7% | 100% | 89.2% | 107% | 97.3% | 73% | 107% | 99.2 |
| N#Cc1c(N)nc2c(c1N)C(c1ccc(Cl)cc1)C1=C(CCCC1=O)N2c1sc2c(c1C#N)CCCC2 (stereo not given) | 91.2 | 89.2 | 83.5 | 80% | – | 84.3% | 90.1% | 80.1% | 96.2% | 99.7% | 74.2% | 90.7% | 75.4% | 60.6% | 89.5% | 101% | 96% | 92.6% | 90.3% | 62 |
| Nn1c(CN2CCN(c3cc4c(cc3F)c(=O)c(C(=O)O)cn4C3CC3)CC2)n[nH]c1=S | 95.2 | 107 | 93.3 | 96.4% | – | 85.8% | 101% | 97.3% | 121% | 107% | 101% | 94.6% | 107% | 109% | 95.9% | 102% | 99.3% | 111% | 105% | 116 |
